According to PubChem BioAssay (NCATS):
Results filed as inconclusive are left out. The source made the active and inactive calls. Calls follow the shape of the dose curve; as a rule, active = well fitted cell-killing curve with a large enough effect; inconclusive = small, poorly fitted or top-dose-only effect, or effect the other way; inactive = no such curve, though single readings can be large or run the other way.
Potency is read from the fitted curve at half-maximal effect.

Assay: Viability qHTS for spleen associated tyrosine kinase inhibitor (SYKi) drug resistant MV4-11 cells (AID 1963824); also: nearly all actives have a fitted effect of over 35% in size
Settings: SYKi-resistant MV4-11 viability, CellTiter-Glo, 72 h; series mostly up to 45 µM
Summary of the method: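 CellTiter-Glo luminescence, read 10 min after reagent addition, reports viability after a 72 hr compound exposure. Cells are an MV4-11 line made resistant to SYK inhibition, seeded at 500 per well onto compound-containing plates.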
In the case of `O=S(=O)(CC1CS1)c1ccc(Oc2ccccc2)cc1` (centres undefined), the Potency is reported as 10.5 µM (active).
In the case of `Cc1ccc(-n2nccn2)c(C(=O)N2CCN(c3nc4cc(Cl)ccc4o3)CCC2C)c1` (centres undefined), the Potency is reported as 9.2 µM (active).
For `O=C(C[C@@H]1NCCC[C@H]1O)Cn1cnc2ccccc2c1=O`, the Potency was 0.231 µM (active).
For `C=CCN1CCC2(C)c3cc(O)ccc3C[C@H]1[C@H]2C`, the Potency was “inactive”.
With `C/C=C(\C)C(=O)OC1CC2C(CC=C3CC(OC4CC(OC)C(OC5CC(OC)C(OC6OC(C)C(OC7OC(CO)C(O)C(O)C7O)C(OC)C6O)C(C)O5)C(C)O4)CCC32C)C2(O)CCC(C(C)=O)C12C` (centres undefined) the viability, % of control was 85.3% [at 9.25 µM] (inactive).
With `COCC1OC(=O)c2coc3c2C1(C)C1=C(C3=O)C2CCC(=O)C2(C)CC1OC(C)=O` (centres undefined) the Potency was 2.06 µM (active).
With `C1=C(c2cnc[nH]2)c2ccsc2CC1` the Potency was “inactive”.
In the case of `CO[C@H]1[C@H](O)[C@H](O[C@H]2CC[C@]3(C=O)C4CC[C@]5(C)[C@H](C6=CC(=O)OC6)CC[C@]5(O)C4CC[C@@H]3C2)O[C@@H](C)[C@@H]1O` (some centres undefined), the Potency is reported as 0.02 µM (active).
In the case of `CO[C@H]1[C@@H](O)[C@@H](C)O[C@@H](O[C@@H]2C=C3C(OC(C)=O)CC4(O)C(CC[C@]5(C)[C@@H](C6=CC(=O)OC6)CC[C@]45O)[C@@]3(C)CC2)[C@@H]1O` (some centres undefined), the Potency is reported as 0.0769 µM (active).
In the case of `COc1ccc(C23CCC(=O)C=C2N(C)CC3)cc1OC` (centres undefined), the Potency is reported as 3.66 µM (active).
In the case of `CC1=C[C@H]2O[C@@H]3C[C@H]4OC(=O)/C=C/C=C/C(=O)OCC/C(C)=C/C(=O)OC[C@@]2(CC1)[C@]4(C)[C@]31CO1`, the Potency is reported as 0.0056 µM (active).
For `O=C1Nc2ccc3ncsc3c2/C1=C/c1cnc[nH]1`, the Potency was 0.164 µM (active).
For `CCC(C)C1NC(=O)C(C(C)=O)=C1O` (centres undefined), the Potency was 29.8 µM (active).
For `O=C1NC(=O)c2c1c1c3ccccc3[nH]c1c1[nH]c3ccccc3c21`, the Potency was 0.0517 µM (active).
With `CC(=O)O[C@H]1CC[C@H]2[C@@H]3CC[C@H]4CC(=O)C=C(C)[C@]4(C)[C@H]3CC[C@]12C` the Potency was 11.6 µM (active).
In the case of `CC(=O)O[C@H]1C(=O)[C@]2(C)C(O)C[C@H]3OC[C@@]3(OC(C)=O)[C@H]2[C@H](OC(=O)c2ccccc2)[C@]2(O)C[C@H](O)C(C)=C1C2(C)C` (some centres undefined), the Potency is reported as 6.85 µM (active).
In the case of `CCCCCCCCC(=O)NCc1ccc(O)c(OC)c1`, the Potency is reported as “inactive”.
For `C=C1[C@@H](O)[C@]2(O)OC[C@]34C2[C@]2(C)C(C[C@H]3OC(=O)[C@H](O)[C@@]14O)C(C)=CC(=O)[C@H]2O` (some centres undefined), the Potency was 3.17 µM (active).
For `COC1(C[S@@](=O)c2ccccc2)CCN(CCc2c[nH]c3ccc(F)cc23)CC1`, the Potency was 20.6 µM (active).
For `C/C=C(\C)C(=O)O[C@@H]1[C@@H](C)[C@]2(O)C3C=C(C)C(=O)[C@@]3(O)CC(CO)=C[C@H]2C2C(C)(C)[C@@]21OC(=O)C(C)CC` (some centres undefined), the Potency was 0.0045 µM (active).
For `CCCCN1[C@@H]2CC[C@H]1CC(OC(c1ccc(F)cc1)c1ccc(F)cc1)C2` (some centres undefined), the Potency was 8.2 µM (active).
In the case of `CC1=CC(=O)[C@@H](O)[C@]2(C)C3[C@@H](O)[C@@H]4OC(=O)[C@@H]([C@H]4C)[C@]3(C)C(=O)[C@H](O)[C@@H]12` (some centres undefined), the Potency is reported as 12.8 µM (active).
With `CC(C)[C@@H](CN1CC[C@@](C)(c2cccc(O)c2)[C@@H](C)C1)NC(=O)[C@H]1Cc2ccc(O)cc2CN1` the Potency was 16.4 µM (active).
For `C[C@H]1O[C@@H](O[C@H]2CC[C@]3(CO)C4CC[C@]5(C)[C@@H](C6=CC(=O)OC6)CC[C@]5(O)[C@@H]4CC[C@H]3C2)[C@H](O)[C@H](O)[C@@H]1O[C@@H]1O[C@H](CO)[C@@H](O)[C@H](O)[C@H]1O` (some centres undefined), the Potency was 0.544 µM (active).
For `CC1=C2C(=O)C3[C@@H](CC=C4C[C@@H](O)CC[C@@]43C)[C@@H]2CC[C@]12O[C@@H]1C[C@H](C)CN[C@H]1[C@H]2C` (some centres undefined), the Potency was “inactive”.
In the case of `CCOC(=O)Nc1ccc(NCc2c(C)cc(C)cc2C)cc1N`, the Potency is reported as 9.2 µM (active).
In the case of `C=C(CO)C(=O)O[C@H]1C/C(C)=C/CC/C(CO)=C/[C@H]2OC(=O)C(=C)[C@H]12`, the Potency is reported as “inactive”.
In the case of `COC(=O)C1=COC(C)C2CN3CCC4(C(=O)Nc5ccccc54)C3CC12` (centres undefined), the Potency is reported as 14.3 µM (active).
For `Oc1ccc2c(c1)C13CCCC[C@H]1[C@@H](C2)N(CC1CCC1)CC3`, the Potency was 10.3 µM (active).
With `C[C@]12CC[C@H](OC3OC(CO)C(O)C(O)C3OC3OC(CO)C(O)C(O)C3O)C[C@@H]1CC[C@@H]1C2CC[C@]2(C)[C@@H](C3=CC(=O)OC3)CC[C@]12O` (some centres undefined) the Potency was 5.44 µM (active).
For `CC1=CC2/C=C(\C)CCC(O)C(O)C(O)CC(=O)C23C(=O)NC(CC(C)C)C3C1C` (centres undefined), the Potency was 1.78 µM (active).
In the case of `CN1C(=O)[C@@H](Cc2c[nH]c3ccccc23)N=C(c2ccccc2F)c2ccccc21`, the Potency is reported as 20.6 µM (active).
In the case of `COc1ccc(CC2C(=O)NC(C)C(=O)N(C)C3Cc4ccc(cc4)Oc4cc(ccc4OC4OC(CO)C(O)C(O)C4O)CC(C(=O)NC(C)C(=O)NC(CCC(=O)O)C(=O)N2C)N(C)C3=O)cc1` (centres undefined), the Potency is reported as 0.618 µM (active).
In the case of `CC(=O)OC[C@]12C[C@H](O)C(C)=C[C@H]1O[C@@H]1[C@H](O)[C@@H](O)[C@@]2(C)[C@]12CO2`, the Potency is reported as 0.805 µM (active).
With `COC(=O)CC1CC2(C(=O)c3c(O)cccc3C2(O)C(=O)OC)C(C)O1` (centres undefined) the Potency was 16.1 µM (active).
In the case of `CC(=O)OC1CC(O)C2(C)C(CC(OC(C)=O)C3(C)C2CCC2(C)C(c4ccoc4)C(=O)C4OC423)C1(C)C` (centres undefined), the Potency is reported as 6.32 µM (active).
For `ClC1=C(Cl)[C@]2(Cl)[C@@H]3[C@@H]4C[C@@H]([C@H]5O[C@@H]45)[C@@H]3[C@@]1(Cl)C2(Cl)Cl`, the Potency was 30.6 µM (active).
In the case of `CCOC(=O)C1(CCc2ccccc2)CCN(Cc2ccc(NC(C)=O)cc2)CC1`, the Potency is reported as 23.1 µM (active).
With `C/C=C(\C)C(=O)OC1C2C3(C)CCC(OC4CC(OC)C(OC5OC(C)C(O)C(OC)C5O)C(C)O4)CC3CCC23OC32CCC(C(C)=O)C2(C)C1OC(=O)/C(C)=C/C` (centres undefined) the Potency was 3.9 µM (active).
